In ChEMBL document CHEMBL3433997, “St. Jude Leishmania screening dataset” (2016):

Legend:
Format in all cases: functional
[1] = target: Solute carrier family 2, facilitated glucose transporter member 1 (Homo sapiens) (UniProt P11166); experiment: ST_JUDE_LEISH: Cytotoxicity at 2uM final concentration against transgenic Leishmania Mexicana promastigotes LmGLUT1 that are glucose transport deficient and complemented with the human glucose transporter GLUT1. Activity is measured by DNA content using SYBR green in vitro
[2] = target: Hexose transporter 1 (Plasmodium falciparum) (UniProt O97467); experiment: ST_JUDE_LEISH: Cytotoxicity at 2uM final concentration against transgenic Leishmania Mexicana promastigotes LmPfHT that are glucose transport deficient and complemented with the Plasmodium falciparum hexose transporter. Activity is measured by DNA content using SYBR green in vitro
[3] = target: Glucose transporter (Leishmania mexicana) (UniProt O61059); experiment: ST_JUDE_LEISH: Cytotoxicity at 2uM final concentration against transgenic Leishmania Mexicana promastigotes LmGT2 that are glucose transport deficient and complemented with the L. Mexicana glucose transporter 2. Activity is measured by DNA content using SYBR green in vitro

Sequence of Solute carrier family 2, facilitated glucose transporter member 1 (Homo sapiens) (P11166 whole entry): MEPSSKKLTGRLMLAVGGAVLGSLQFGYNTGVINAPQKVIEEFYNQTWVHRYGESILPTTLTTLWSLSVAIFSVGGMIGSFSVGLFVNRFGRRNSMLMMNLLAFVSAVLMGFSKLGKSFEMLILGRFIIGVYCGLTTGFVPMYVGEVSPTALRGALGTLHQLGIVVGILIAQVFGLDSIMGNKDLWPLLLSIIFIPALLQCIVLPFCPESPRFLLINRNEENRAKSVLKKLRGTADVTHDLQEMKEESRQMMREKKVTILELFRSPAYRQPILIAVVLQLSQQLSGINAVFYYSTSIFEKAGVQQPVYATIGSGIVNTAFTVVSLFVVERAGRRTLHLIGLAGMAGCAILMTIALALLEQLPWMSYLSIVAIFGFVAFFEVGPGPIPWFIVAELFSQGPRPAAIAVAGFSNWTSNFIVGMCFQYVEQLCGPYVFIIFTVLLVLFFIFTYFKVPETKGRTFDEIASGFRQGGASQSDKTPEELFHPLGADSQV

Compound	inhibition [1] [%]	inhibition [2] [%]	inhibition [3] [%]
COc1ccc(-c2csc(C(=O)NC3CCC(N4CCC(c5ccccc5C)CC4)CC3)c2)cc1 (centres undefined)	3.25	4.24	3.51
COCCNC(=O)c1ccc(OC2CCN(CC(C)=Cc3ccccc3)CC2)c(Cl)c1	2.65	3.32	1.03
COc1cc2nc(SCC(C)C)n(CCCn3ccnc3)c(=N)c2cc1OC	3.51	6.49	3.6
Cc1cc2nc(-c3ccc(/C=C/C(=O)NCc4ccc(Cl)c(Cl)c4)cc3)[nH]c2cc1C	8.62	8.06	4.96
CCCOc1ccc(OCCCON2C(=N)N=C(N)NC2(C)C)cc1	1.05	0.05	0.28
CN1CCC(N(Cc2ccc(-c3ccc(C(F)(F)F)cc3)cc2)C(=O)Cn2cc(Cc3cnn(C)c3)c(=O)nc2SCc2cccc(F)c2F)CC1	2.43	2.37	2.81
COc1cc(Cc2cnc(N)nc2N)cc(OCc2cccc(C(=O)O)c2)c1OC	-0.05	-2	1.03
CCOc1ccc(C2CCN(CCCCNC(=O)c3ccc(NC(=O)c4ccc(Cl)cc4)cc3)CC2)c(CC)c1	0.2	-0.09	-0.33
CC(C(=O)OCCOCn1cnc2c(=O)[nH]c(N)nc21)N(C)C(=O)OC(C)(C)C (centres undefined)	-2.44	-1.51	-3.59
COc1cc2c(cc1OCCN1CCC(N3CCCCC3)CC1)N(C(=O)/C=C/c1ccccc1Cl)CC2	0.24	1.79	1.83
Cc1cc(OCCCN2CCC(NS(=O)(=O)c3cc(Br)c(Cl)s3)CC2)c2ccccc2n1	-1.11	-0.46	-0.25
Cc1cccc2nc(-c3ccc(-c4ccc(CN5CCN(c6cnccn6)CC5)cc4)s3)[nH]c12	11.9	9.41	9.78
COc1ccc(N2C(N)=NC(N)=NC2(C)C)cc1OC	3.76	5.41	5.83
COc1cc2ncnc(Nc3ccc(OCc4ccccc4)c(C(F)(F)F)c3)c2cc1OC	1.67	0.75	0.32
Nc1nccc2ccc(-c3ccc(NC(=O)Nc4cc(C(F)(F)F)ccc4F)cc3)cc12	0.91	4.94	-0.4
CCN(CC)CCN(Cc1ccc(-c2ccc(C(F)(F)F)cc2)cc1)C(=O)Cn1c(CCc2ccc(F)c(F)c2)cc(=O)c2ccccc21	7.8	7.35	8.28
CCCCc1cc(NC2CCN(C)CC2)nc(Nc2ccccc2)n1	10.5	8.07	8.76
CC[C@H](C)CNC(=O)c1cncc(-c2ccc(CNCCCc3ccccc3)cc2)c1	1.47	-1.11	-2.21
CCCN(CCC)C(=O)c1cc(C(=O)N[C@@H](Cc2ccccc2)[C@H](O)CNC2CC2)cc(N2CCCCS2(=O)=O)c1	2.88	2.88	1.62
Clc1ccccc1CN1CCC(NCc2cccc(-n3ccnc3)c2)CC1	2.64	-1.07	1.16
CCNc1cc(C(=O)N[C@@H](Cc2ccccc2)[C@H](O)CN[C@@H](C)c2cccc(OC)c2)cc(N2CCCC2=O)c1	3.36	2.81	3.09
O=C(/C=C/c1ccc2ccccc2c1)NCCCCCN1CCC(c2c[nH]c3ccccc23)CC1	3.34	5.66	0.03
O=C(NCC1CCN(Cc2ccc3c(c2)OCCO3)C1)c1cc(-c2ccccc2F)cs1 (centres undefined)	4.88	4.71	7.55
CCCCn1c(SC(C)C)nc2c(c1=O)C1(CCCCC1)Cc1ccccc1-2	4.14	4.8	3.66
Cc1cc(N2CCN(CC3CCN(C)CC3)CC2)nc(Nc2ccc(Br)cc2)n1	1.44	2.2	1.74

Compound	inhibition [1] [%]	inhibition [2] [%]	inhibition [3] [%]
O=[N+]([O-])c1cccc(CNCC2CCN(Cc3ccc(Cl)c(Cl)c3)CC2)c1	18.2	9.74	12.9
CC(C)c1ccc(CN2CCCCC(NC(=O)c3cc(-c4ccccc4Cl)cs3)C2)cc1 (centres undefined)	-0.41	-1.98	-4.09
CC1(CCCCN2CCC(Cc3ccccc3)CC2)C(=O)Nc2ccccc21 (centres undefined)	6.25	5.65	4.71
O=C(NC1CCN(CCC[C@]2(c3ccc(Cl)c(Cl)c3)CCCN(C(=O)c3ccccc3)C2)CC1)c1ccc(Cl)cc1	-0.59	-1.27	-2.33
N=C(N)NCCCN(Cc1ccccc1)c1ccccc1	3.87	2.61	1.89
O=C(Nc1cccc(CN2CCCN(Cc3ccc(O)cc3)CC2)c1)c1ccc(Cl)c(Cl)c1	10.6	11	5.2
Cc1nc2c(c(C)nn2C(C)(C)C)c(C)c1CCC(=O)Nc1ccc(CN2CCCC2)cc1	9.93	6.16	5.29
COc1cc(COc2c(C)nc(N)nc2N)cc(OC)c1OC	5.98	4.54	4.97
N#Cc1cccc(C(O)C2CN(CCC3CCCCC3)CCC2(O)c2ccccc2)c1 (centres undefined)	-1.82	-0.13	2.48
Cc1cc(NC(=O)Nc2cccc(N(C)C)c2)c2ccccc2n1	2.29	2.59	1.12
COc1cc(NC(=O)c2ccc(-c3ccc(C(C)=O)cc3)s2)ccc1OCCN1CCCC1	0.3	-0.14	1.4
O=C(CNC1CCCCC1)Nc1cccc(C(=O)Nc2cccc(C(F)(F)F)c2)c1	-1.07	-0.66	-1.14
Cc1[nH]c(C)c(-c2ccc(/C=C/c3ccccn3)cc2)c(=O)c1Cl	4.28	4.49	5.12
C[C@H](N[C@H]1CCCc2c1[nH]c1ccc(Br)cc21)c1ccccc1	2.46	0.78	0.74
CC1CN(C(=O)c2sc3ccccc3c2Cl)CC(C)O1 (centres undefined)	-2.33	0.96	0.74
Cc1cnccc1/C=C/c1cccc(OCCN2CCc3ccc(S(C)(=O)=O)cc3CC2)c1	1.95	2.77	1.68
Brc1cc(CNCCCNc2nc3ccccc3[nH]2)sc1Br	6.22	9.1	6.32
Cc1cccc2nc(-c3cccc(-c4cccc(NC(=O)c5cccnc5Cl)c4)c3)[nH]c12	1.25	2.51	3.23
Cc1cccc(-n2c(=O)c3c4c(sc3n3c(SCCC(C)C)nnc23)CCCC4)c1	0.75	1.59	-0.43
Cc1cc2c(cc1C(F)(F)F)N(C(=O)Nc1cccc(C(=O)NC3CCN(Cc4ccccc4)CC3)c1)CC2	2.13	3.38	3.16
Cc1cccc2nc(-c3cccc(-c4ccc(CNCc5cnn(-c6ccccc6)n5)cc4)c3)[nH]c12	0.18	2.02	0.22
NC(=O)c1ccsc1NC(=O)CNC(c1ccc(F)cc1)c1cccs1 (centres undefined)	2.48	2.01	2.8
Cc1cccc2nc(-c3ccc(-c4cccc(NC(=O)NCc5cccc(F)c5)c4)cc3)[nH]c12	-0.32	0.88	-1.06
O=C(/C=C/c1ccc(Cl)c(Cl)c1)NCCCCCN1CCCC(CNC(=O)/C=C/c2ccccc2)C1 (centres undefined)	-0.59	-0.44	-0.59
CCc1ccc(C(=O)NC(=O)c2ccccc2O)cc1	3.44	3.45	3.61

Compound	inhibition [1] [%]	inhibition [2] [%]	inhibition [3] [%]
O=C(NC(NC(=S)Nc1ccc([N+](=O)[O-])cc1)C(Cl)(Cl)Cl)c1cccc(Cl)c1 (centres undefined)	-0.29	-1.54	-0.06
O=C(Nc1cccc(CN2CCCN(Cc3ccccc3)CC2)c1)c1ccc(Cl)c(Cl)c1	4.45	3.88	-5.96
CCc1ccccc1N1CCN(CCCC(=O)c2ccc(NC(=O)c3cc(Cl)cc(Cl)c3)cc2)CC1	3.17	4.43	3.44
OCCNc1nc(Nc2ccc(F)cc2)nc2ccccc12	3.51	3.35	2.07
CN1CCCC1CCNCc1cccc(-c2cnc(N(C)C3CCCCC3)nc2)c1 (centres undefined)	102	102	101
Cc1cc(C(=O)Nc2ccc3c(c2)CCN3C2CCN(Cc3ccc4nsnc4c3)C2)no1 (centres undefined)	3.24	2.32	5.35
Cc1sc(CNCCCNc2cc(=O)c3ccccc3[nH]2)c(I)c1C	3.11	2.66	1.68
O=C(NC1CCN(Cc2ccccc2)CC1)c1ccc(-c2nc3cc(Cl)c(F)cc3[nH]2)cc1	1.14	0.15	2.45
O=C(Nc1cccc(-c2nn3ncccc3c2-c2ccnc(Nc3cccnc3)n2)c1)c1c(F)cccc1F	1.51	3.78	2.21
CCCc1cc(NC2CCN(C)CC2)nc(Nc2ccc(F)cc2)n1	10	6.83	5.22
CN(C)CCNC(=O)NC1CN(c2ncnc3cc(-c4ccccc4)sc23)C1	5.45	4.29	4.03
CNC(=O)/C=C/c1cc(NC(=O)Nc2ccnc3c(Br)cccc23)ccc1OC	3.51	2.22	0.98
COc1ccc(C2c3ccccc3-c3nc(N)nc(N)c3C2C)cc1 (centres undefined)	3.13	3.19	0.31
COc1ccc(CON2C(=N)N=C(N)NC2(C)C)cc1OC	-1.03	-1.38	-0.13
CN(C)c1ccc(N2C(N)=NC(N)=NC23CCCC3)cc1	-0.69	-0.9	-3.85
O=C(Nc1ccc2c(c1)OCO2)c1cc(-c2cccnc2)nc2ccc(Cl)cc12	3.49	0.67	-0.92
COc1cc(Nc2nccc(-c3c(-c4cccc(NC(=O)c5c(F)cccc5F)c4)nn4ncccc34)n2)cc(OC)c1OC	12.1	16.6	6.39
COc1ccc2cc(C(c3nnnn3CC3CCCO3)N3CCc4ccccc43)c(=O)[nH]c2c1 (centres undefined)	2.55	3.26	2.23
COc1ccc(NC(=O)Nc2ccc(-c3ccncc3)c(Cl)c2)cc1N1CCN(C)CC1	-1.37	-0.91	-2.2
COc1cc(C(=O)NC2CCN(Cc3ccccc3)CC2)ccc1-c1nc2cc(Cl)c(C)cc2[nH]1	10.1	9.26	5.5
CN(C)C(=O)C(CC(=O)NCc1ccccc1Cl)N(C)C.CN(C)C(=O)CC(C(=O)NCc1ccccc1Cl)N(C)C (centres undefined)	3.97	4.82	4.89
CCOC(=O)c1c(C)n(-c2ccccc2)c2ccc(OC(=O)COc3ccc(Cl)cc3Cl)cc12	7.5	6.74	6.97
S=C(NCCc1ccccc1)Nc1ccc2ncsc2c1	-0.85	1.14	-0.73
